Compounds without any hit were thinned out: in the full panel of roughly 83,000, 20% have a hit.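 Assay: single dose, 48 h. Readout: percent growth (0 = no net growth; negative = cell death). Active: <10.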 Values without a mark were called inactive. Active and inactive are the calls of the source.

For one assay, the system named is MDA-MB-435 melanoma. Put plainly: NCI-60 one-dose screen, 48 h (100 = growth as untreated, 0 = no growth, -100 = all killed). The following applies: 10 µM unless noted.
For `CCN(CC)c1ccc(C(=O)c2ccccc2)cc1`, the growth is 105%.

Take `NC1=NN=C(N)C1=Cc1cc2ccccc2n2nnnc12`: the growth was 108%.

`Fc1ccc(-c2cn3c(nc4ccccc43)c(-c3ccccc3)n2)cc1`: the growth was 98%.

Regarding `CCNc1nc2ccc(Nc3ccnc4cc(Cl)ccc34)cc2[nH]1`, the growth is 93.1%.

With `O=S(=O)(NCCNc1nccc(-c2c(-c3cccc(O)c3)nc3occn23)n1)c1cccc(F)c1`, the growth is 34.3%.

For `COC(=O)/C=C1\S/C(=N\NC(=O)c2cc3ccc2/C=C\c2ccc(cc2)/C=C\3)N(c2ccccc2)C1=O`, the growth was 89.6%.

In the case of `CCOC(=O)c1cc(C(=O)c2ccc(OC)c(OC)c2)n2c1ccc1ccccc12`, the growth was 89.5%.

On to `CCOC(=O)c1cc(C#N)n2ccc3ccccc3c12`, for which the growth was 99.1%.

With `O=C1/C=C/[C@@H](O)[C@@H]2C[C@@H](O)C[C@H]2/C=C/CCC[C@H](CCc2ccc3ncccc3c2)O1`, the growth is 5.74% (active).

As for `N#CC1=C(N)Oc2c(ccc3ccccc23)C1c1ccccc1Cl` (centres undefined), the growth is -41.2% (active).

With `O=C(O)c1ccc(NCc2cn(-c3ccc(C(F)(F)F)cc3)nc2-c2ccc(C(=O)O)cc2)cc1`, the growth is 102%.

On to `COc1cccc(C(=O)NNc2nc(Cl)nc(N3CCN(C(c4ccccc4)c4ccccc4)CC3)n2)c1`, for which the growth was 97.2%.

Regarding `N#C/C(=C\c1ccc(Cl)cc1)n1nnc2cc(F)c(F)cc21`, the growth was 5.95% (active).

For `COc1ccc(C(=O)C2C(C#N)C(C#N)C3c4ccccc4C=CN23)cc1` (centres undefined), the growth is 96.1%.

For the compound `COc1cc(/C=N/NC(=O)c2cnn3c2NC(c2ccccc2)C3)ccc1Oc1ccccc1` (centres undefined), the growth was -22.9% (active).

Consider `C[C@H](c1nc2ccc(N)cc2[nH]1)[C@H]1CC[C@H]2[C@@H]3CCC4=CC(=O)CC[C@]4(C)[C@H]3CC[C@]12C`, for which the growth was 95.7%.

For the compound `COc1cc(C2C3=C(COC3=O)N(CCO)c3cc4c(cc32)CCC4)cc(OC)c1OC` (centres undefined), the growth was -9.03% (active).

Consider `Cc1ccc(NC(C(=O)c2ccccc2)c2ccccc2)cc1` (centres undefined), for which the growth was 30.6%.

As for `OCc1cnccc1NCCCOc1ccccc1`, the growth was 110%.

Consider `Cn1cc(CC2CC(=O)N(c3ccccc3)C2=O)sc1=NC(=O)c1ccccc1` (centres undefined), for which the growth is 101%.

Turning to `OCc1cnc2ccccc2c1NC1CCCCCC1`, the growth was 91.4%.

Turning to `Cc1cccc(NC(=O)Nc2ccc(-n3cnc4cc(-c5ccc(O)cc5)ccc43)cc2)c1`, the growth is 25.9%.

Turning to `COc1ccc(/C=N/NC(=O)c2cnn3c2NC(c2ccccc2)C3)cc1OC` (centres undefined), the growth is 0.386% (active).

With `Cc1c(C)c([N+](=O)[O-])c(C)c([N+](=O)[O-])c1C`, the growth is 115%.

On to `COc1c(Cl)c2c(c(OC)c1OC)-c1ccc(SC)c(=O)cc1[C@@H](NC(=O)OCC(F)(F)F)CC2`, for which the growth was -36.9% (active).

For the compound `O=C(/C=C/c1ccc(Cl)cc1)c1ccc(NC(=O)N2CCN(c3cc4c(cc3F)c(=O)c(C(=O)O)cn4C3CC3)CC2)cc1`, the growth was 98.8%.

In the case of `CCOc1ccc(/C=N/Nc2cc(C)nc3ccc(Br)cc23)cc1`, the growth is 92.6%.

Turning to `CNC(=O)c1cncc(Cn2nc(C)c(NC(=O)c3ccc(COc4ccc(C(F)(F)F)cc4C)cc3)c2C)c1`, the growth was 66.6%.

As for `COc1ccc(C(=O)c2nc3ccccc3n2CC(=O)c2ccc(F)cc2)cc1`, the growth is -16.4% (active).

`CN1CCN(c2ccc(NC3=C(Cl)C(=O)c4ncccc4C3=O)cc2C(F)(F)F)CC1`: the growth was -62.5% (active).

As to `COc1ccccc1NS(=O)(=O)c1cccc(C(=O)Nc2ccc(Br)cc2)c1`, the growth was 35.3%.

Take `CCNC(=O)Oc1ccc(/C(=C(\C)c2ccccc2)c2ccc(OCCN(CC)CC)cc2)cc1`: the growth is 71%.

Consider `Oc1ccc(C2c3ccccc3Oc3ccccc32)c2cccnc12`, for which the growth is 27.3%.

Turning to `COc1ccc2c(c1)oc1c(C)c3c(c(C)c12)C(=O)N(N)C3=O`, the growth is 36.8%.

With `C[C@H]1[C@H]2[C@H]3CC[C@@H]4[C@@]5(C)CC[C@H](O)C(C)(C)[C@@H]5CC[C@@]4(C)[C@]3(C)CC[C@]23CO[C@]1(C)[C@@H](C(=O)/C=C\c1ccco1)C3`, the growth was 17.8%.

As to `COc1ccc(C/C(C)=C(/c2ccc(OCCCN(C)C)cc2)c2ccc(OC(C)=O)cc2)cc1`, the growth is 48.4%.

Consider `CC1(C)CC[C@]23CC[C@]4(C)[C@H](CC[C@@H]5[C@@]6(C)CCCNC(C)(C)[C@@H]6CC[C@]54C)[C@H]2[C@H]1OC3`, for which the growth is -80% (active).

The subject of a further assay is SW-620 colon. The description is as above. The following applies: 10 µM unless noted.
For `CCN(CC)c1ccc(C(=O)c2ccccc2)cc1`, the growth is 102%.

With `NC1=NN=C(N)C1=Cc1cc2ccccc2n2nnnc12`, the growth is 98.2%.

Regarding `Fc1ccc(-c2cn3c(nc4ccccc43)c(-c3ccccc3)n2)cc1`, the growth is 95.8%.

For the compound `CCNc1nc2ccc(Nc3ccnc4cc(Cl)ccc34)cc2[nH]1`, the growth was 57.8%.

With `O=S(=O)(NCCNc1nccc(-c2c(-c3cccc(O)c3)nc3occn23)n1)c1cccc(F)c1`, the growth was 115%.

For the compound `COC(=O)/C=C1\S/C(=N\NC(=O)c2cc3ccc2/C=C\c2ccc(cc2)/C=C\3)N(c2ccccc2)C1=O`, the growth was 7.39% (active).

For the compound `CCOC(=O)c1cc(C(=O)c2ccc(OC)c(OC)c2)n2c1ccc1ccccc12`, the growth was 93.4%.

For the compound `CCOC(=O)c1cc(C#N)n2ccc3ccccc3c12`, the growth is 97.9%.

Regarding `O=C1/C=C/[C@@H](O)[C@@H]2C[C@@H](O)C[C@H]2/C=C/CCC[C@H](CCc2ccc3ncccc3c2)O1`, the growth was -14.2% (active).

For the compound `N#CC1=C(N)Oc2c(ccc3ccccc23)C1c1ccccc1Cl` (centres undefined), the growth was 21.9%.

As to `O=C(O)c1ccc(NCc2cn(-c3ccc(C(F)(F)F)cc3)nc2-c2ccc(C(=O)O)cc2)cc1`, the growth is 110%.

Take `COc1cccc(C(=O)NNc2nc(Cl)nc(N3CCN(C(c4ccccc4)c4ccccc4)CC3)n2)c1`: the growth is 33.9%.

As for `N#C/C(=C\c1ccc(Cl)cc1)n1nnc2cc(F)c(F)cc21`, the growth was -15% (active).

For the compound `COc1ccc(C(=O)C2C(C#N)C(C#N)C3c4ccccc4C=CN23)cc1` (centres undefined), the growth was 99.7%.

For the compound `COc1cc(/C=N/NC(=O)c2cnn3c2NC(c2ccccc2)C3)ccc1Oc1ccccc1` (centres undefined), the growth was 24.9%.

With `C[C@H](c1nc2ccc(N)cc2[nH]1)[C@H]1CC[C@H]2[C@@H]3CCC4=CC(=O)CC[C@]4(C)[C@H]3CC[C@]12C`, the growth was 102%.

For the compound `COc1cc(C2C3=C(COC3=O)N(CCO)c3cc4c(cc32)CCC4)cc(OC)c1OC` (centres undefined), the growth is 21.4%.

For `Cc1ccc(NC(C(=O)c2ccccc2)c2ccccc2)cc1` (centres undefined), the growth is 67.1%.

As to `OCc1cnccc1NCCCOc1ccccc1`, the growth was 98.3%.

`Cn1cc(CC2CC(=O)N(c3ccccc3)C2=O)sc1=NC(=O)c1ccccc1` (centres undefined): the growth is 94.5%.

Consider `OCc1cnc2ccccc2c1NC1CCCCCC1`, for which the growth is 98%.

In the case of `Cc1cccc(NC(=O)Nc2ccc(-n3cnc4cc(-c5ccc(O)cc5)ccc43)cc2)c1`, the growth is 29.6%.

For `COc1ccc(/C=N/NC(=O)c2cnn3c2NC(c2ccccc2)C3)cc1OC` (centres undefined), the growth was 44.4%.

Turning to `Cc1c(C)c([N+](=O)[O-])c(C)c([N+](=O)[O-])c1C`, the growth is 109%.

For the compound `COc1c(Cl)c2c(c(OC)c1OC)-c1ccc(SC)c(=O)cc1[C@@H](NC(=O)OCC(F)(F)F)CC2`, the growth is 21.9%.

As to `O=C(/C=C/c1ccc(Cl)cc1)c1ccc(NC(=O)N2CCN(c3cc4c(cc3F)c(=O)c(C(=O)O)cn4C3CC3)CC2)cc1`, the growth was 97.2%.

On to `CCOc1ccc(/C=N/Nc2cc(C)nc3ccc(Br)cc23)cc1`, for which the growth was 55.2%.

Regarding `CNC(=O)c1cncc(Cn2nc(C)c(NC(=O)c3ccc(COc4ccc(C(F)(F)F)cc4C)cc3)c2C)c1`, the growth was 102%.

As to `COc1ccc(C(=O)c2nc3ccccc3n2CC(=O)c2ccc(F)cc2)cc1`, the growth was 46%.

`CN1CCN(c2ccc(NC3=C(Cl)C(=O)c4ncccc4C3=O)cc2C(F)(F)F)CC1`: the growth is -53% (active).

In the case of `COc1ccccc1NS(=O)(=O)c1cccc(C(=O)Nc2ccc(Br)cc2)c1`, the growth is 55.1%.

As for `CCNC(=O)Oc1ccc(/C(=C(\C)c2ccccc2)c2ccc(OCCN(CC)CC)cc2)cc1`, the growth is 82.6%.

In the case of `Oc1ccc(C2c3ccccc3Oc3ccccc32)c2cccnc12`, the growth is 23.5%.

Consider `COc1ccc2c(c1)oc1c(C)c3c(c(C)c12)C(=O)N(N)C3=O`, for which the growth is 29.4%.

With `C[C@H]1[C@H]2[C@H]3CC[C@@H]4[C@@]5(C)CC[C@H](O)C(C)(C)[C@@H]5CC[C@@]4(C)[C@]3(C)CC[C@]23CO[C@]1(C)[C@@H](C(=O)/C=C\c1ccco1)C3`, the growth was 97.1%.

Turning to `COc1ccc(C/C(C)=C(/c2ccc(OCCCN(C)C)cc2)c2ccc(OC(C)=O)cc2)cc1`, the growth was 87.8%.

With `CC1(C)CC[C@]23CC[C@]4(C)[C@H](CC[C@@H]5[C@@]6(C)CCCNC(C)(C)[C@@H]6CC[C@]54C)[C@H]2[C@H]1OC3`, the growth is -71.9% (active).

These data come from PubChem BioAssay (NCI).
